# From PMC7819943, “Rice protein-binding microarrays: a tool to detect cis-acting elements near promoter regions in rice”
# Over roughly 68,000 sequences, “fluorescence intensity (a.u.)” has its median near 9,100; the highest 2% begin near 16,000. The list comes from a sample in which the highest values are over-represented; it also holds similar and randomly drawn sequences.
# Molecular target: OsWRKY34 (Oryza sativa, UniProt Q0JBA9 1-250)
# Assay: protein-binding microarray (RPBM); PBS, 2% BSA, 51.3 ng/ul salmon testes DNA, 50 uM zinc acetate, 200 nM TF, 25 C, 1 h; high values mean tight binding
# Conditions: protein: recombinant; tags: N-terminal polyhistidine and DsRed monomer fusion (pET32a); label: CyDye5-dUTP incorporated in the synthesized complementary strand; 3' TTTTT single-stranded linker to array surface; dsDNA, one strand shown
# In short: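 Polyhistidine-tagged DsRed fusions of transcription factors, joined at the N-terminus, were expressed in E. coli BL21-CodonPlus and isolated on Ni–NTA. They were incubated at 200 nM for 1 h at 25 °C on a custom Agilent array, double-stranded and BSA-blocked, in PBS with 2% BSA, salmon testes DNA and 50 µM zinc acetate. The binding signal is per-feature fluorescence intensity (arbitrary units) read on an Axon 4000B scanner after washing.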
# OsWRKY34, sequence (Q0JBA9 entry or part of it): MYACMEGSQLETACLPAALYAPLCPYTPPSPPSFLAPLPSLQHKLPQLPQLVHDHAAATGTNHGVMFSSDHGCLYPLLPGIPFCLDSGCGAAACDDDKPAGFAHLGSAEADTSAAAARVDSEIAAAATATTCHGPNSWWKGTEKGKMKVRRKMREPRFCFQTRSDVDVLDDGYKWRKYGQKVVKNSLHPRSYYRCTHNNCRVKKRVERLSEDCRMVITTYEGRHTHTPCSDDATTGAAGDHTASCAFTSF
row,Sequence,binding signal
1,AGCCTTATCTCTTCATCGGTTCATCCGGTGCCTGTTGTCTCGGAGTCACCTAGTGCAG,8990 fluorescence intensity (a.u.)
2,TGTTGTTTTTTATGTGTGAACCTCTTTGATCTCAATGCAACGGAGTCACCTAGTGCAG,8510 fluorescence intensity (a.u.)
3,CACCGTTGATTTTTTAGCACATGTTTGACCGTTCGTCTTACGGAGTCACCTAGTGCAG,12900 fluorescence intensity (a.u.)
4,AAGTTTAATTTGTTATTTTTATTTTTATACGTCATCTTTTCGGAGTCACCTAGTGCAG,9760 fluorescence intensity (a.u.)
5,GTATTCCTACTTGAACTCTTCTTTTACTTTATTTTTCTAACGGAGTCACCTAGTGCAG,10600 fluorescence intensity (a.u.)
6,AGGAGGTGTTGTTTCTTGCGATCTTGGGTTGATTGATATGCGGAGTCACCTAGTGCAG,8460 fluorescence intensity (a.u.)
7,AGGTGTGTATCGTACCGTGGCGGGCGCTTTCCTGGTGGGGCGGAGTCACCTAGTGCAG,10200 fluorescence intensity (a.u.)
8,CTCTCCTCCCTATTCTTTTCCTTTCCTCTCCTTTCCTTTCCGGAGTCACCTAGTGCAG,8870 fluorescence intensity (a.u.)
9,AACGTTTGATTTTTCATTTCTCTTATTACTGACTTATTTACGGAGTCACCTAGTGCAG,9850 fluorescence intensity (a.u.)
10,TTTTTGTTTTCTCAATTCGCGAATTTAATGCTTTTGTGTACGGAGTCACCTAGTGCAG,9750 fluorescence intensity (a.u.)
11,TGCGTGGGTCCCAACTCCGGCCGTCTTCCGCCGTTGGATCCGGAGTCACCTAGTGCAG,8940 fluorescence intensity (a.u.)
12,GGCAACCACGTAATTCCCTCCCTTTTCAGTTACTCATCAACGGAGTCACCTAGTGCAG,9620 fluorescence intensity (a.u.)
13,GTCCCATCGTCTCTATTCGGGTCACCTTTGCACAACATGACGGAGTCACCTAGTGCAG,10500 fluorescence intensity (a.u.)
14,CGTGGGTAATTTGGTTCCTCTTCTTTTTTTGGCTTCCTTTCGGAGTCACCTAGTGCAG,8440 fluorescence intensity (a.u.)
15,GTTTTAAAATGGTTGACACCGTTGACTTTTTAGCACGTGTCGGAGTCACCTAGTGCAG,30100 fluorescence intensity (a.u.)
16,GGGTGGGGAAGAAGAGGGGAAGCGGGGAGGAGGAGAGGGACGGAGTCACCTAGTGCAG,9680 fluorescence intensity (a.u.)
17,AGGAGGTGTAGTAGGGTAGTGTAGGAGGTGTAGTGGAGTACGGAGTCACCTAGTGCAG,8450 fluorescence intensity (a.u.)
18,ACCGTTGACTTTTTAGCACATGATTGATCGTTCGTTTTATCGGAGTCACCTAGTGCAG,33800 fluorescence intensity (a.u.)
19,GTTTCATAATCCTGTGTTCTTTTTGTTTACTATGGTTTTGCGGAGTCACCTAGTGCAG,11000 fluorescence intensity (a.u.)
20,GGAGGTGGAAAATCTTTGTTTTTTTCCTGGTTACGATCTCCGGAGTCACCTAGTGCAG,9150 fluorescence intensity (a.u.)
21,CATTCCGGTTGGTGTTTTTCGCTTGATTTGTACTACTATTCGGAGTCACCTAGTGCAG,18500 fluorescence intensity (a.u.)
22,CGTTTGGCCAAGTATATGACGCCCTAACTTATAAGTTGACCGGAGTCACCTAGTGCAG,8420 fluorescence intensity (a.u.)
23,GACTTTTTTAAACATATTTGACCGTTCGTTTTATTCAAAACGGAGTCACCTAGTGCAG,8190 fluorescence intensity (a.u.)
24,CATTTTTTTAGCTTGTTCTTCCTTGTGTCACAAACATTTCCGGAGTCACCTAGTGCAG,11300 fluorescence intensity (a.u.)
25,ATCTAGGATACCGTTGACTTTTCGTACTAACATTTGACGTCGGAGTCACCTAGTGCAG,32800 fluorescence intensity (a.u.)
26,ACAGAACGAACCACCTATACGTACGTTTTCTCTCTTTTGACGGAGTCACCTAGTGCAG,8040 fluorescence intensity (a.u.)
27,GCAGCATCACCCGCAGCCGCCGCCGCCGCCGCCATGGACTCGGAGTCACCTAGTGCAG,10100 fluorescence intensity (a.u.)
28,TGGGGTATGTGTGCTTGGTTATGTGTGCATCTTAGTTATACGGAGTCACCTAGTGCAG,19300 fluorescence intensity (a.u.)

row,Sequence,binding signal
1,GATGACGTTGTTAACTTTTTATCACACGTTTGACCATTCGCGGAGTCACCTAGTGCAG,8510 fluorescence intensity (a.u.)
2,GATGGCCTTGACCATGCAGAAACAGGCATGGTTTCCTTCGCGGAGTCACCTAGTGCAG,64500 fluorescence intensity (a.u.)
3,ACCCGCCGTCGCTCTCCAACGCGCTCGTCGCGGCGTTCAACGGAGTCACCTAGTGCAG,8970 fluorescence intensity (a.u.)
4,AGATGATGTCATTGACCATACAAGTTGAAAATAGGAGCAACGGAGTCACCTAGTGCAG,63300 fluorescence intensity (a.u.)
5,TTGCAAATGCAACCCTATTATGCCATCCTTTGTTATCCTGCGGAGTCACCTAGTGCAG,9550 fluorescence intensity (a.u.)
6,ACACTACCTTAAAGAAACATCAGTGACATCTCCATCACTCCGGAGTCACCTAGTGCAG,8750 fluorescence intensity (a.u.)
7,TTTTTTTTTCTTTTGGGGCGGAAGGAGTAGTATGGAGTTTCGGAGTCACCTAGTGCAG,12300 fluorescence intensity (a.u.)
8,GTGTGTGCTGTGGTGGAGAGGAGAAAGGGAGGAAGAAGAGCGGAGTCACCTAGTGCAG,8140 fluorescence intensity (a.u.)
9,ACGCCCGCTTGATCCGCCTGCTGCGCGCGCGCGAGTTTTTCGGAGTCACCTAGTGCAG,9160 fluorescence intensity (a.u.)
10,TCAACTGTACTGTACTCCACTCGCCGCACACACTGACACACGGAGTCACCTAGTGCAG,11200 fluorescence intensity (a.u.)
11,ACTTGTATTCTTCCTCGTCTTCCTCTTCTGTATTTCTGGTCGGAGTCACCTAGTGCAG,8140 fluorescence intensity (a.u.)
12,GGAGAGATGCCATGCCGCGCTATGTTGTTCAACTTCAAACCGGAGTCACCTAGTGCAG,8400 fluorescence intensity (a.u.)
13,GGCTGCCTCCTCTCCTCATCCCTGCACCTACACTCCAATACGGAGTCACCTAGTGCAG,8530 fluorescence intensity (a.u.)
14,TATTGTTTAGTTGGGAAAAAAATTTGGGGTTGGTTGTCACCGGAGTCACCTAGTGCAG,10400 fluorescence intensity (a.u.)
15,TACCGGTTAAAACGCCCAAGTCAGTGGCTCTCGTCCTCCTCGGAGTCACCTAGTGCAG,8860 fluorescence intensity (a.u.)
16,AATTTTTTTCCTCTCCTGTTTTGTGCCCTTGATATTATGTCGGAGTCACCTAGTGCAG,13400 fluorescence intensity (a.u.)
17,ACGTATTTGTGAGGGGATTTGGTACCATTACATCTGTTTTCGGAGTCACCTAGTGCAG,8192 fluorescence intensity (a.u.)
18,TGTTATGCAAATGTGCAAATGCAAAAGTTGGCCGCAAGAACGGAGTCACCTAGTGCAG,17600 fluorescence intensity (a.u.)
19,CCTCATCCGCTGCTCTGCTCCCACCATTGCTGCTCTCTCTCGGAGTCACCTAGTGCAG,17700 fluorescence intensity (a.u.)
20,TATATATATATATATATATGTGTGTGTGTGTGTGTATGGTCGGAGTCACCTAGTGCAG,9770 fluorescence intensity (a.u.)
21,TAGTCCGTTCTGTTGTCATCTACTACTCTTGTTTGTGTTTCGGAGTCACCTAGTGCAG,16100 fluorescence intensity (a.u.)
22,GACACCGTTGACTTTTTAGCACATGTTTGACCGCTCATCTCGGAGTCACCTAGTGCAG,32800 fluorescence intensity (a.u.)
23,CGTCCAACTTTGATCGTCCGTTTTATTTGAATTTTTTTATCGGAGTCACCTAGTGCAG,11200 fluorescence intensity (a.u.)
24,ACGCCGCCGTTGCACTTCTCTGCACGCCATTGATCCGATCCGGAGTCACCTAGTGCAG,8480 fluorescence intensity (a.u.)
25,CGTTCTGTCATTTGGGTTTTATGTTTGTTCTCTCTTGTTTCGGAGTCACCTAGTGCAG,12000 fluorescence intensity (a.u.)
26,TGATCTTTTGTTTCCTGCTTGGTATAGTATAAGCTCTCATCGGAGTCACCTAGTGCAG,8800 fluorescence intensity (a.u.)
27,ATCAAACCACTTCCATCTCTCAATTCTCAAGCACACACACCGGAGTCACCTAGTGCAG,8310 fluorescence intensity (a.u.)
